# SARS PLpro yeast: qHTS of Yeast-based Assay for SARS-CoV PLP; AID 485353, 2010; S. cerevisiae expressing SARS-CoV PLpro, growth rescue; 0.19% of 330,000 active; Potency, µM (doses to about 32.9 µM), for the others: at the top dose activity, positive = growth rescue, most hits filed as activators; calls by dose curve; further: potency means the concentration at half of the fitted maximal effect; 0% is about no effect; nearly all actives have a fitted effect of over 55% in size
# Pf growth 96h: Primary qHTS for delayed death inhibitors of the malarial parasite plastid, 96 hour incubation; P. falciparum luciferase reporter growth, 96 h; Potency, µM (top dose mostly 28.7 µM), inactives show at the highest dose activity change, negative = inhibition, actives largely listed as inhibitors; 6.9% of 320,000 active; AID 504834, 2011; further: potency means the concentration at half of the fitted maximal effect; on the % scale 0 is the no-effect control and ±100 the full control effect
#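 Infected RBCs, 2% Hct / 0.05% parasitemia final; luciferase-reporter P. falciparum; cpd 96 h, 37 C, 5% CO2; luciferase detection reagent; luminescence.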
# AMA1-RON2 inh: qHTS for Inhibitors of AMA1-RON; Towards Development of Antimalarial Drug Lead: Primary Screen. AID 720542, 2013. 0.2% of 360,000 active. Potency, µM (top dose mostly 58.2 µM), for inactives: top-dose activity change, negative = inhibition, most hits filed as inhibitors. Plasmodium falciparum AMA1 (3D7) - RON2 peptide interaction. AlphaScreen AMA1-biotinylated RON2 peptide binding;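 further: potency means the concentration at half of the fitted maximal effect; 0% = vehicle wells and -100% = peptide control; nearly all actives have a fitted effect of over 45% in size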
#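 AMA1 (3D7) with his tag at 25 nM final met compounds first, then biotinylated RON2 peptide at 25 nM; detection used donor plus acceptor beads, 10 µg/mL apiece, read by AlphaScreen after 30 min at room temperature.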
# Cycloheximide cs: Cycloheximide Counterscreen for Small Molecule Inhibitors of Shiga Toxin. cell reporter, cycloheximide protein synthesis inhibition counterscreen. max response, %. 12% of 300,000 active. AID 2314, 2010; in the data active means max response mostly above about 13%, no sharp cut-off; inactive means mostly below about 14%; further: read at 38.3 µM for the half of the compounds with a filed dose; 0% is about no effect
# Shiga toxin inh: A qHTS for Small Molecule Inhibitors of Shiga Toxin; 9.2% of 290,000 active; Vero cells, Shiga toxin protein synthesis inhibition reporter; inhibition, % at 38.7 µM; in the data active means inhibition mostly above about 28%, no sharp cut-off; inactive means mostly below about 43%; further: 0% is about no effect
# Pf growth 48h: Primary qHTS for delayed death inhibitors of the malarial parasite plastid, 48 hour incubation. 5.9% of 310,000 active. Potency, µM (doses to about 28.7 µM), for the others: at the top dose activity change, negative = inhibition, actives largely listed as inhibitors. P. falciparum luciferase growth in erythrocytes, 48 h; further: potency means the concentration at half of the fitted maximal effect; on the % scale 0 is the no-effect control and ±100 the full control effect
#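 Parasite viability was followed by luminescence of a genomically integrated firefly luciferase. Cultures held 0.1% parasitemia at 2% hematocrit (final), incubated under 5% CO2 at 37 C.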
# The depositor's hits bear a star; ? = inconclusive; · = not tested or not shown; [ ] = dose if it differs, or a comment. Shown are actives, neighbours in structure and some others; about 19% of the full set was active somewhere. Unless noted, the call rests on the fitted dose curve; in most records, active means well fitted curve in the direction sought with a large enough effect; inconclusive means small, poorly fitted or top-dose-only effect, or another doubt; inactive means no such curve, though single readings can be large; an effect the other way counts as inactive or inconclusive.
SMILES,SARS PLpro yeast,Pf growth 96h,AMA1-RON2 inh,Cycloheximide cs,Shiga toxin inh,Pf growth 48h
N#Cc1c(N)c(C#N)c(-c2ccc3c(c2)OCO3)c2c1CCCC2,-3%,?,-12%,-1,11,?
O=C(NNC1=Nc2ccccc2SC1)c1ccc(F)cc1,0%,?,59%,18,26,10µM*
N/C(=N\OC(=O)c1ccc(Cl)cc1Cl)c1cccnc1,-1%,4.7µM*,1%,35*,91*,-36%
O=C(NC(Cc1c[nH]c2ccccc12)C(=O)N/N=C/c1cccnc1)c1cccs1 (stereo not given),1%,0%,-10%,9,-7,-27%
CCOc1ccccc1CNC(=O)C1CCN(C(=O)N2CC(C)Oc3ccc(C)cc32)CC1 (stereo not given),0%,-23%,1%,-2,7,?
O=C(Nc1ccncc1)Nc1ccc(Cl)cc1Cl,6%,-4%,5%,7,21,1.7µM*
CCCCN(C(=O)c1cccc(S(=O)(=O)N2CCN(C)CC2)c1)c1c(N)n(CCC)c(=O)[nH]c1=O,-2%,19%,52%,·,·,33%
Cc1cc(C)c2nc(N(CCN(C)C)C(=O)c3ccc(S(=O)(=O)N(C)CC4CCCO4)cc3)sc2c1 (stereo not given),0%,?,-16%,22*,58,-11%
CCN(CC)S(=O)(=O)c1ccc(N2CCOCC2)c(NC(=O)Cc2ccccc2)c1,14%,?,3%,-4,-13,?
COc1cc(OC)cc(-c2sc3ccc(OC)cc3c2C#CC2(N)CCCCC2)c1,-1%,·,-19%,·,·,·
CC(C)c1ccc(OCc2ccc(C(=O)NN3CCN(C)CC3)o2)cc1,1%,?,-5%,79*,170*,85%
CCOC(=O)N1CCN(C(=O)COc2cc(C)c(Cl)c(C)c2)CC1,0%,0%,-13%,-1,-3,-10%
Cc1cn(CCOc2ccc(Cl)cc2)c(=O)[nH]c1=O,2%,7%,1%,-5,7,-5%
COc1ccccc1NC(=O)CSc1nnc(-c2ccco2)n1N,-7%,-2%,8%,-8,-1,13%
Cc1ccc(/C=C/C(=O)Nc2ccc(N(C)C)cc2)o1,-21%,29%,?,38*,85*,12%
CCCOc1ccc(N2C(=O)C3ON(c4ccccc4)C(CCC)C3C2=O)cc1 (stereo not given),-12%,30%,-6%,-3,16,·
CN(C)c1ccc(/C=N/NC(=O)C(O)(c2ccccc2)c2ccccc2)o1,-2%,-4%,11%,1,-8,?
O=C(Nc1ccncc1)Nc1ccccc1Cl,30%,?,8%,24*,49*,?
CCCCOc1ccc2ccccc2c1C=O,-12%,39%,44%,32*,68,-2%
CN(C)c1ccc(C=NN2CCCCCC2)cc1,·,·,0%,·,·,·
COc1ccccc1OCc1ccc(C(=O)N(C)C)o1,1%,91%,11%,25*,51,?
COc1ccc(OC)c(-n2c(CN3CCC(C(N)=O)CC3)nc3ccccc3c2=O)c1,5%,19%[5.75 µM],4%,-1,-7,20%
O=C(NC(Nc1nc2ccc([N+](=O)[O-])cc2s1)(C(F)(F)F)C(F)(F)F)c1ccccc1Cl,-99%,0.93µM*,-6%,-4,-9,1.5µM*
CC(OC(=O)c1ccc(S(=O)(=O)NCc2ccco2)cc1)C(=O)Nc1ccc(Cl)cn1 (stereo not given),9%,1%,-8%,38*,68*,2%
O=C1c2ccccc2C(Nc2ccc(S(=O)(=O)N3CCOCC3)cc2)N1c1ccccn1 (stereo not given),-5%,7.4µM*,18%,-2,-8,·
SMILES,SARS PLpro yeast,Pf growth 96h,AMA1-RON2 inh,Cycloheximide cs,Shiga toxin inh,Pf growth 48h
COc1ccccc1/C=N/NC(=O)Cn1cnc([N+](=O)[O-])n1,4%,?,7%,-2,-8,14%
Cc1cccc2cc(/C=N/Nc3ccc(C(=O)O)cc3)c(Cl)nc12,1%,384%,-10%,68*,128*,217%
CCc1nc(N2CCC3(CC2)OCCO3)c2nnn(Cc3ccccc3)c2n1,3%,0%,0%,1,-2,?
O=C(N/N=C1/CC2CCC1C2)c1cc2ccccc2cc1O (stereo not given),-6%,9.3µM*,117%,9,-2,?
O=C(N/N=C/c1cccnc1)c1ccc(Cl)c(Cl)c1,·,·,-8%,·,·,·
Cc1ccccc1-c1nc(CN(C)C(C)c2ccon2)c(C)o1 (stereo not given),0%,2.3µM*,1%,2,26,-4%
O=[N+]([O-])c1ccccc1N=Nc1c(O)[nH]c2ccc(F)cc12,·,·,15%,·,·,·
